CYP2C9 activ – CYP2C9 (human) activation | activation factor at 5 µM | 1.4% of 96,000 active | recombinant CYP2C9, luciferin-H conversion, luminescence; stronger effect = higher value; factor 1 = untreated enzyme, 0 = blocked;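 active means activation factor of 2 or more for CYP2C9 at a 5 µM dose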;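 further: 0 = sulfaphenazole-blocked wells and 1 = vehicle-only wells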
MRP reversal – MRP-mediated drug resistance reversal; differential viability (reversal), % at 10 µM; H69AR cells + 2 uM doxorubicin, CellTiter-Glo, 72 h; 0.04% of 85,000 active; AID 602;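 active means viability drop by adding the cancer drug above about 55%, with treated viability meeting a 40% cutoff, limit read from the data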;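 further: viability without doxorubicin minus viability with 2 µM doxorubicin for each compound; larger differential means the compound sensitizes cells more to doxorubicin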
CYP2C19 activ – activators of human cytochrome P450 2C19; recombinant CYP2C19, luciferin-H EGE luminescence; stronger effect = higher value; 0 = fully inhibited enzyme, 1 = untreated enzyme; activation factor at 5 µM; 96,000 tested, under 10 active; P33261;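 active means activation factor of at least 2 at 5 µM in the primary screen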;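 further: 0 = wells with 2.5 mM tranylcypromine and 1 = vehicle-only wells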
Target sequence (P33261 whole entry, looked up): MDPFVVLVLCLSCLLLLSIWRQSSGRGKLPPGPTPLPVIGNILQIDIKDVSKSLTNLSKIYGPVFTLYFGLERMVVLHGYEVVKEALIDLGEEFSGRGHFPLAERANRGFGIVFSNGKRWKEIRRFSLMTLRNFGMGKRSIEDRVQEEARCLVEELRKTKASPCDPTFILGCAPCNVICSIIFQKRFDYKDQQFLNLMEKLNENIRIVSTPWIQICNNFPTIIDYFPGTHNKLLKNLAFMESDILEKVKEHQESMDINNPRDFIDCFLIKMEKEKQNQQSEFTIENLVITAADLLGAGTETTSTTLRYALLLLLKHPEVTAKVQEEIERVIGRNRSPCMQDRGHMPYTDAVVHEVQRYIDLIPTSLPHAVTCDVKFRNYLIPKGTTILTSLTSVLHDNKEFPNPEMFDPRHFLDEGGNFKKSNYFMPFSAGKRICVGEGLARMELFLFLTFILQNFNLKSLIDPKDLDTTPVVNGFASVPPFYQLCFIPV
CYP2C19 inh – blocks human cytochrome P450 2C19 | inhibition, % at 5 µM | 21% of 96,000 active | CYP2C19 Supersomes, luciferin-H EGE luminescence, 30 min | P33261;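 active means CYP2C19 inhibition above a set limit at 5 µM in the primary screen, cut at about 50% in these data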;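 further: plate controls were negative control wells for no effect and 2.5 mM tranylcypromine positive control for full effect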
MRP1 act – MRP-1 activation; H69AR cells + doxorubicin, viability rescue, CellTiter-Glo; viability increase, % at 10 µM; 0.61% of 140,000 active;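 active means viability gain under doxorubicin at or above a set limit, the compound median plus 3 SD, cut at about 4.7% in these data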;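 further: MRP-1 overexpressing cells given doxorubicin 25 µM after compound pretreatment; 18-22 h compound pretreatment then 72 h with doxorubicin before readout; 0% = doxorubicin-only wells and 100% = vehicle-treated cells without doxorubicin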
CYP2C9 inh – blocks human cytochrome P450 2C9 | CYP2C9 Supersomes, luciferin-H conversion, luminescence | AID 777 | P11712 | inhibition, % at 5 µM | 20% of 96,000 active;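 active means blocking of liver enzyme CYP2C9 beyond about 50% at 5 µM, limit read from the data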
The depositor's hits bear a star; x = no result shown. Sampled rows, rich in hits. Any-hit rate of the full collection: about 21%.

SMILES	CYP2C9 activ	MRP reversal	CYP2C19 activ	CYP2C19 inh	MRP1 act	CYP2C9 inh
Cc1ccc(C(=O)NN2C(=O)C3C4c5ccccc5C(c5ccccc54)C3C2=O)cc1 (stereo not drawn)	x	x	x	x	-1	x
CCc1nnc(NC(=O)CSc2ccc(-c3nc4ccccc4[nH]3)cn2)s1	0.5	x	0.8	23	-2	51*
COCCNC(=O)[C@@]1(Cc2ccccc2)C=C[C@@H](C)N1C(C)=O	x	x	x	x	0	x
Cc1ccccc1N1C(=O)c2cccc3c(N(C)CCO)ccc(c23)C1=O	0.9	6	0.5	50*	-3	15
COc1ccc(-c2noc(CCC(=O)N3CCC(C)CC3)n2)cc1	0.7	-1	0.9	10	0	28
CCOc1ccc(C(O)C(CN2CCOCC2)c2ccccc2)cc1 (stereo not drawn)	1	5	0.7	29	-3	1
CC(=O)c1cccc(NC(=O)N2CCCC2C(=O)NC2CCCCC2)c1 (stereo not drawn)	0.8	0	0.8	20	-3	22
c1ccc2c(c1)[nH]c1c(N3CCOCC3)ncnc12	0.5	-7	0.9	12	-4	52*
C#CCOc1ccc(Br)cc1/C=N/O	0.3	-3	0.4	64*	-3	66*
Cc1cccc2[nH]c3c(N4CCN(C(=O)c5ccco5)CC4)ncnc3c12	0.6	x	0.1	90*	-5	39
CCCCC(CC)CNC(=O)C1C2C=CC(C2)C1C(=O)O (stereo not drawn)	0.9	-1	1	5	-2	5
Nc1c(C(=O)Nc2ccc(Cl)cc2)oc2ccccc12	0.4	0	0.5	54*	-4	63*
COc1ccc(S(=O)(=O)Nc2cc3c(C(C)=O)c(C)oc3c3ccccc23)cc1	0.2	-29	0.1	93*	-5	84*
COCCNC(=O)COc1ccc(Br)cc1Cl	1	1	0.6	40	-3	3
COc1ccc(C)cc1S(=O)(=O)N(C)CC(=O)NC1CC1	0.9	x	1	3	-1	14
Cc1ccc(C2CC(c3ccc(Cl)cc3)=NNC2=O)cc1 (stereo not drawn)	0.6	11	0.2	85*	-1	38
COc1cc(OC)c(NC(=O)CCc2ccccc2)cc1Cl	1.5	-5	0.2	84*	-3	-54
C=C(C)Cn1c(Sc2nc3ccccc3[nH]2)nc2c1c(=O)[nH]c(=O)n2C	0.7	6	0.1	88*	-1	33
O=C(c1ccccc1CCc1ccccc1)N1CCN(c2ccccn2)CC1	0.1	-3	0.1	91*	0	95*
Fc1ccc(Sc2nc(-c3ccccc3)nnc2C(F)(F)F)cc1	0.6	x	0.9	14	-3	38
Cc1nc(NC(C)c2ccccc2)c2oc3ccccc3c2n1 (stereo not drawn)	0.4	5	0.6	44	0	61*
COc1ccccc1N(C)S(=O)(=O)c1ccc(C(=O)OCC(=O)NCCC2=CCCCC2)cc1	x	x	x	x	-1	x
CCOC(=O)c1ccc2nc(NC(NC(C)=O)(C(=O)OC)C(F)(F)F)sc2c1 (stereo not drawn)	0.8	x	0.6	40	-1	22
COCCn1c(SCc2nc(N)nc(Nc3ccccc3C)n2)nc2ccccc2c1=O	0.3	-17	0.5	50	-3	71*
CC(C(=O)Nc1ccc2c(c1)OCO2)N(c1ccc(Cl)cc1)S(C)(=O)=O (stereo not drawn)	0.1	7	0	98*	-2	93*
SMILES	CYP2C9 activ	MRP reversal	CYP2C19 activ	CYP2C19 inh	MRP1 act	CYP2C9 inh
COc1ccc(C(=O)CSc2nnc(CN3CCCCC3)n2-c2ccc(F)cc2)cc1OC	x	x	x	x	-2	x
O=S(=O)(c1ccc(F)cc1)N1CCn2c(nc3ccccc32)C1	0.9	0	0.6	44	0	15
CCNC(=O)COC(=O)C1C(C(=O)OCC)=C(C)NC(C)=C1C(=O)OCC	0.3	x	0.1	86*	0	75*
O=C(Nc1cccnc1)c1ccc(COc2ccccc2Br)o1	0.4	-37	0.1	89*	-2	60*
COc1ccc(NC(=O)N2CCCCC2c2cccnc2)cc1 (stereo not drawn)	x	x	x	x	-1	x
O=C(NCc1nc(-c2ccccc2)no1)c1ccc2c(c1)OCO2	0.8	11	0.8	22	-1	23
CCOC(=O)c1cc2sc(C)cc2n1CC(=O)N(CC)CC	1	-10	0.5	54*	-2	-5
CC(C)Cn1c(-c2ccco2)n[nH]c1=S	1	14	0.8	16	-2	-4
CCCN(CCC)C1=N/C(=C\c2ccco2)C(=O)N1c1ccccc1	0.3	x	0.4	64*	-5	71*
